In ChEMBL document CHEMBL3988442, “University of Dundee, Small-Polar-MMV Screening Library” (2021):
Among all 48,000 compounds or so, about 13,000 (27%) showed an effect of 50% or more. Some of the results follow.

These compounds were tested on Wolbachia pipientis (assay: Anti-Wolbachia Cell-Based Screen). Details: 5 µM.
Format: functional
Parameters: scale not given: in the data most compounds retested in dose-response had high values

SMILES	Percent Effect
COc1cc(C)cc(C(C(=O)O)N(C)CCN2CCCC2)c1OC (stereo not drawn)	-1.945%
CN(C)S(=O)(=O)c1cccc(NC(=O)Cc2ccon2)c1	-6.04%
COc1cccc(CNCc2ccc(NC(=O)NC(C)C)cc2)c1	98.55%
O=C(CC1CC1)NC1CCc2c(ccc(=O)n2CC2CC2)C1 (stereo not drawn)	-16.88%
CCS(=O)(=O)N1CC[C@H]2OCC[C@@]2(c2nnc(C)o2)C1	3.137%
CN1C(=O)C(c2cccnc2)CC12CCN(C(=O)c1ccc[nH]1)CC2 (stereo not drawn)	-0.8841%
Cc1n[nH]c(C)c1C1CCCN1C(=O)NCCSC(C)(C)C (stereo not drawn)	-9.308%
Cc1nc(N2CCCC2)nc2c1CCN(Cc1ccco1)CC2.O=C(O)C(F)(F)F	-6.041%
Cc1nc(CN2CCC3(CCCO3)CCC2=O)no1 (stereo not drawn)	31.71%
CC(CNC(=O)c1c[nH]nn1)Oc1cccc(Br)c1 (stereo not drawn)	-32.96%
O=C(c1ccoc1)N1CCC2(C1)CN(c1ncc(F)cn1)C2	0.03212%
N#CC1(NC(=O)COC(=O)Cn2cccn2)CCCC1	0.9044%
Cc1cc(C)n(CC2CN(Cc3cccc(C(N)=O)c3)CCO2)n1 (stereo not drawn)	-10.5%
CCC(NCc1ccccc1C)c1ccccc1OCC(=O)NC (stereo not drawn)	-1.01%
CC(C)c1cc(CN(C)C(=O)CN2CCC(C(N)=O)CC2)no1	136.4%
CCC(NC(=O)Nc1cc(F)c(OC)c(F)c1)c1noc(C)n1 (stereo not drawn)	-7.836%
CCS(=O)(=O)N1Cc2c(Cn3ccnc3)nn(C(C)C)c2C1	9.692%
COCC(C)NC(=O)c1nnn(-c2ccc(Br)cc2)n1 (stereo not drawn)	4.837%
CSc1ncccc1C(=O)NCCC(O)c1cccs1 (stereo not drawn)	13.17%
CN(C)CCNCC1COCc2c(-c3ccnn3C)nnn2C1 (stereo not drawn)	97.42%
Cc1oncc1C(=O)N[C@@H]1CN(c2ncccn2)C[C@@H]2CCCO[C@@H]21.O=C(O)C(F)(F)F	-3.566%
O=C(c1ccnc(-n2cnnc2)c1)N1CCCC2(CCOC2)C1 (stereo not drawn)	13.33%
COc1ccc2c(c1)C(NCCc1c(C)noc1C)CCCO2 (stereo not drawn)	-2.374%
O=C(c1n[nH]c(=O)c2ccccc12)N1CCCC1Cn1cccn1 (stereo not drawn)	110.2%

SMILES	Percent Effect
COCCN1CC(=O)N2CC[C@@H](O)C[C@H]2C1=O	111.7%
Cc1cccc(-c2nc(C)nn2CC(=O)NC2CCCC2)c1	6.583%
Cc1nc(C(C)N(C)Cc2nc(CCC(C)C)no2)c(C)s1 (stereo not drawn)	1.881%
CC(NC(=O)c1ccc(CS(C)(=O)=O)o1)c1ccc(F)c(F)c1 (stereo not drawn)	-18.18%
COc1cccc(CN2CCCCCC2c2cccc(C)c2)c1O (stereo not drawn)	-3.31%
O=C(c1cscn1)N1CCC(Cc2cnc3[nH]ccc3c2)C1 (stereo not drawn)	91.07%
N#Cc1cccc(NC(=O)N[C@H](CO)Cc2ccc(O)cc2)c1	-17.39%
CNS(=O)(=O)CC1CCCN1C(=O)c1cccc(Cl)c1 (stereo not drawn)	-8.436%
CC1=C[C@@H](CC#N)[C@H](C(C)C)C[C@H]1CC(=O)N1CCN(C)CC1	13.63%
CCNC(=O)[C@@H]1C[C@@H](NC(=O)c2cccnc2O)CN1Cc1ccsc1	9.29%
COc1ccc2c(ccn2CCC(=O)Nc2n[nH]c(CC(C)C)n2)c1	106.4%
CN1CCOC(CNCc2csc(C3CCCC3)n2)C1 (stereo not drawn)	96.75%
COC(=O)N1CCCC(NC(=O)NCc2nc(C)cs2)C1 (stereo not drawn)	-5.295%
COc1ncccc1CNC(=O)NC1CCCOc2ccccc21 (stereo not drawn)	119.2%
O=C1N(Cc2cccc(F)c2F)CCCC1(O)CNC1CCCC1 (stereo not drawn)	4.204%
CC(=O)c1c(C)nn(CC(=O)N2Cc3cnc(CC(C)C)nc3C2)c1C	-0.1145%
COCC(=O)Nc1cnc(N2CCOCC2)nc1	-9.684%
O=C(O)CNC(=O)Cc1csc(-c2ccccc2F)n1	127.8%
CC(=O)N[C@@H]1CN(C2CCN(c3cccc(Cl)c3)CC2)C[C@H]1C(C)C	15.95%
Nc1nccc(C2CCCN(CC3CC3)C2)n1 (stereo not drawn)	142.8%
O=C(CNc1cc2c(cc1Cl)OCCO2)NCC(F)(F)F	19.2%
Cc1ccc(S(=O)(=O)N2CCC(N3CCCCC3)CC2)cc1C	2.331%
COCCN(CCC#N)S(=O)(=O)c1ccc(F)cc1F	3.199%
CCOCCCC(=O)Nc1[nH]nc(-c2ccncc2)c1C	17.32%

SMILES	Percent Effect
CC(NC(=O)NCc1cccnc1N1CCCCC1)c1nccs1 (stereo not drawn)	-5.623%
O=C(CCc1ccco1)Nc1ccc(Br)cn1	-1.221%
CCC(=O)N1CCc2[nH]cnc2C12CCN(C1CCOCC1)CC2	-8.971%
O=C(NCC1COC2(CCOCC2)O1)c1csc(-c2cccc(Cl)c2)n1 (stereo not drawn)	108.1%
Cn1nc(CC(C)(C)C)cc1NC(=O)c1ccc2[nH]nnc2c1	-11.38%
Cc1ccnc(N2CCC(C(N)=O)CC2)n1	120.1%
Cc1ccc2c(c1)C1(CCNCC1)CC2N1CCOCC1 (stereo not drawn)	0.9204%
CN(C)c1ccc(-c2cccc(-c3ccn(CCCO)n3)c2)nn1	106.7%
CCN(C(=O)Cc1ccc(NCc2nccn2C)cc1)c1ccccc1	-5.228%
Cc1c(NC(C)C(C)C)cccc1C(=O)NCc1nccn1C (stereo not drawn)	-7.954%
CCC(=O)N1CCC2(CC1)C(=O)N(C)CCN2Cc1csc(C)n1.O=C(O)C(F)(F)F	115.6%
Cc1noc([C@@H]2C[C@H](NC(=O)C3CCCCC3)CN2C)n1	-5.582%
CN1CCC(N(Cc2ccco2)S(=O)(=O)c2cc(Br)ccc2Br)CC1	17.1%
O=C(O)C(F)(F)F.O=C(c1cccnc1)N1CCCC2(COCCN(c3ccccc3)C2)C1 (stereo not drawn)	104.3%
Cc1ccc(CCNc2ncnc3sc4c(c23)CCNC4)o1	6.04%
Cc1nn(C)cc1CN1CCN(CC2(c3ccccc3)CC2)CC1	110.9%
Cc1cc(C)nc(N2CCN(C(=O)c3ccc(C4CCCO4)s3)CC2)n1 (stereo not drawn)	6.831%
Cl.Cl.O=C(NCc1cncc2c1CCN(Cc1cccc(F)c1)C2)C1CC1	1.539%
Cc1cccc(C(=O)N2CCCCC2c2[nH]ncc2S(C)(=O)=O)c1 (stereo not drawn)	98.38%
O=C(O)c1cc(-c2cccnc2)cc(S(=O)(=O)NCc2ccccn2)c1	-2.76%
CCOCC1CN(C(=O)c2ccnnc2)Cc2cnn(C)c21 (stereo not drawn)	100.5%
Cn1nc(CN2CCC(c3ccncc3)CC2)c2c(Cl)cccc21	-3.245%
CN(C)C1CCN(C(=O)c2cc(-c3ccn(C)n3)n3ccccc23)CC1.O=C(O)C(F)(F)F	86.54%
COc1ccc(OC)c(NC(=O)c2nc3ccccc3n(C)c2=O)c1	10.54%

SMILES	Percent Effect
Cc1nc(-c2cccc(N3CCC(N4CCCC(C#N)C4)CC3)c2)cs1 (stereo not drawn)	9.753%
Cn1cc(CN2CCCN(C(=O)c3cc(Cl)cn3C)CC2)cn1	-17.2%
COc1ccccc1CCNC(=O)N1CCC(n2cncn2)CC1	106.2%
O=C(OCc1cc(=O)n2cc(Br)ccc2n1)c1ccc2c(c1)OCO2	110.5%
COc1ccc(-n2ccc(C(=O)NCCN3CCC(C)CC3)n2)cc1	99.65%
COc1ccccc1OCC(=O)NS(=O)(=O)c1ccc(Cl)cc1F	6.198%
O=C(Cc1ccccc1)N1CCn2cc(Cn3cncn3)nc2C1	14.97%
CN(C)c1cc(N(C)Cc2cc(C(C)(C)C)n[nH]2)ncn1	2.487%
OCCN1CCN(CC2(O)CCCCC2)CC1	-8.643%
COc1ccc(N2CCC(NC(=O)c3ccc(C#N)cc3)CC2)cc1	89.14%
Cc1cc(C)n(C2CN(CCC(=O)NCCc3ccccc3)C2)n1	114.1%
O=C(Nc1ccc(-c2nc3c([nH]2)CCNC3)cc1)N1CCCC1	-0.2771%
CCC(CO)N(Cc1ccco1)C(=O)c1ccc(F)cc1Cl (stereo not drawn)	-20.92%
Cn1c(C(=O)N2CCc3[nH]cnc3C2C(=O)O)ccc1-c1ccccc1 (stereo not drawn)	10.75%
CCn1cc(NC(=O)NCC(c2cccs2)N(C)C)cn1 (stereo not drawn)	-11.74%
c1ccc(-n2cc(CNC3CCc4ncnn4C3)cn2)cc1 (stereo not drawn)	107.7%
O=C(COC1CCCC1)N1C[C@@H]2CN(Cc3ccoc3)CCO[C@@H]2C1.O=C(O)C(F)(F)F	-10.48%
CNC(=O)COc1ccccc1CNC1CCc2ncnn2C1 (stereo not drawn)	-1.235%
CCc1nc(CN(C)Cc2nc(-c3ccccc3Cl)oc2C)no1	-5.34%
O=S1(=O)[C@@H](c2ccccc2)[C@H](CO)CN1C1CC1	108.4%
Cc1cccc(-c2ncc(CNC(C)CO)cn2)c1 (stereo not drawn)	-5.698%
